Hits are enriched below; roughly 10% of the tested compounds scored in any of these assays.
Lmaj promast = Leishmania major promastigote growth inhibition, primary screen. Leishmania major promastigotes, resazurin fluorescence viability. inhibition, % at 10 µM. 200,000 compounds, 9% hits; in the data active = inhibition above about 50%;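 note: promastigotes grown with compound for 44 hours at 28 °C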
bCat KO growth = primary screen for growth suppressors in beta-catenin knockout HCT116 cells (colon tumor, human); HCT116 beta-catenin knockout viability, CellTiter-Glo, 60 h; stronger effect = lower value; viability, % at 10 µM; 140,000 compounds, 1.5% hits; AID 818, 2007;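 active = viability at or under a set limit, the compound median less 4 SD, cut at about 6% in these data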;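 note: 0% = Hyamine 1622 control at 20 µM and 100% = untreated cell control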
Insulin prom inh = inhibitors of insulin promoter-driven GFP, primary screen, imaging, TRM-6 cells (human fetal islet line), eGFP reporter, cell count; reporter expression induced with tamoxifen; 130,000 compounds, 0.9% hits; inhibition, % at 2 µM;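 active = inhibition above the mean plus 3 SD, with well images judged a real hit on visual review, cut at about 60% in these data, passing the limit was not always enough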
HCT116 PTEN-null = growth suppression of PTEN-null HCT116, primary screen, cell-based, CellTiter-Glo; 140,000 compounds, 1.2% hits; viability, % at 10 µM; HCT116 PTEN-null viability, 60 h; stronger effect = lower value;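 active = viability at or below a set limit, 4 SD under the median of all tested compounds, cut at about 3.7% in these data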;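 note: PTEN knockout HCT116 line with beta catenin targeted HCT116 as companion control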
p97 ATPase inh = inhibitors of human p97 ATPase, primary screen, biochemical; Transitional endoplasmic reticulum ATPase (Homo sapiens), P55072; AID 1481, 2009; 220,000 compounds, 0.42% hits; inhibition, % at 8 µM; recombinant p97 ATPase, Kinase-Glo ATP luminescence, 3 h; in the data active = inhibition above about 15%;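 note: 0% = DMSO vehicle and 100% = wells lacking enzyme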
ROMK mod = ROMK potassium channel modulators, primary screen, cell-based, thallium flux, MLSMR library | ATP-sensitive inward rectifier potassium channel 1 (Homo sapiens), P48048 | Tet-inducible ROMK, thallium flux fluorescence; actives lie on both sides | B-score at 10 µM | 130,000 compounds, 2% hits | AID 1918, 2009;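 active = signal ratio slope over the read window, or its plate-corrected B-score, at least 3 SD from the plate mean, either direction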;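 note: B-score of the F/F0 ratio slope over 7 to 12 s after thallium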
Target sequence (P48048 whole entry, looked up): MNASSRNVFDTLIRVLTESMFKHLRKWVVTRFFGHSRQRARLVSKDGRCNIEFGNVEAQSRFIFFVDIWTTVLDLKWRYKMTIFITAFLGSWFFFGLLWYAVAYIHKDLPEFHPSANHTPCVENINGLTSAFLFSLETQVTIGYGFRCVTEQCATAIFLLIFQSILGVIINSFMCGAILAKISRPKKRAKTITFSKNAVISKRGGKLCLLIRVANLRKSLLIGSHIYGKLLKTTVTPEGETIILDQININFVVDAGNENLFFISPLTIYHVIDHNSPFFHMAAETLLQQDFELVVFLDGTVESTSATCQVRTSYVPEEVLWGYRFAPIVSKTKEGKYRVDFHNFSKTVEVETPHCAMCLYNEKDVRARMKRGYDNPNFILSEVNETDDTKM
Starred values were filed as active, the others as inactive; / = no result given.

SMILES | Lmaj promast | bCat KO growth | Insulin prom inh | HCT116 PTEN-null | p97 ATPase inh | ROMK mod
Cc1cc(C(=O)Nc2ccc(F)cc2C)n(-c2ccccc2)n1 | / | / | / | / | 1 | /
O=C(NCC1COc2ccccc2O1)c1ccc(NC(=O)C(c2ccccc2)c2ccccc2)cc1 (stereo unspecified) | 92* | 40 | 0 | 39 | 7 | /
CNCc1cc(Br)c(OCC(=O)Nc2ccccc2OC)c(OC)c1 | 100* | / | -24 | / | 3 | -0.39
CCOC(=O)C1(Cc2cccc(OC)c2)CCN(C/C=C/c2ccc(OC)cc2)CC1 | 37 | / | / | / | -3 | -0.054
COc1ccc(CCn2c(C)cc(C(=O)CCl)c2C)cc1OC | 89* | / | 30 | / | -2 | -1.5
Cc1cc(C(=O)N/N=C/c2cc(N=Nc3ccccc3)ccc2O)n[nH]1 | 99* | 7 | / | 7 | -2 | /
CN1CCCN(S(=O)(=O)c2cccc(Cl)c2Cl)CC1 | 72* | / | / | / | 5 | 1.3
O=C(CCCN1Cc2ccccc2C1)c1ccc(F)cc1 | 93* | 95 | / | 87 | 5 | -0.13
O=C(CSc1oc(-c2cccs2)nc1S(=O)(=O)c1ccccc1)NC1CCCCC1 | 98* | 83 | 0 | 76 | 1 | -1.4
Cc1cccc2sc(N(CCCN(C)C)C(=O)c3nc4ccccc4s3)nc12 | 78* | 10 | 4 | 7 | 6 | /
CCOC(=O)N1CCN(C(=O)/C(=C/c2ccc(Br)cc2)NC(=O)c2ccc(OC)cc2)CC1 | -4 | 101 | 21 | 103 | 0 | -0.063
O=C(NCCCN1CCOCC1)c1ccc(Sc2ccccc2Cl)c([N+](=O)[O-])c1 | 94* | 60 | -32 | 76 | 0 | -1.2
COC(=O)c1cc(NC2c3ncccc3C(=O)N2Cc2ccccc2)cc(C(=O)OC)c1 (stereo unspecified) | 53* | 94 | 21 | 99 | -3 | -0.003
CSC(=NC#N)N1CCN(c2ccc([N+](=O)[O-])cc2)CC1 | 20 | / | -37 | / | 3 | -1.4
COCCn1c(-c2ccc(OC)cc2)cnc1SCC(=O)Nc1cccc2ccccc12 | 77* | 85 | -2 | 88 | -7 | /
CCS(=O)(=O)N1CCN(c2ccc([N+](=O)[O-])c(NC(C)c3ccccc3)c2)CC1 (stereo unspecified) | 1 | 81 | 3 | 78 | -2 | /
CCOC(=O)c1cc2c(=O)n3ccccc3nc2n(CCOC)c1=NC(=O)c1c(-c2c(F)cccc2Cl)noc1C | 67* | / | -67 | / | 0 | 0.16
Cc1ccc(-c2csc3ncn(-n4c(C)ccc4C)c(=O)c23)o1 | -1 | 87 | 56 | 85 | -9 | /
Cc1cc[n+](C2=C([O-])c3ccccc3C(=O)/C2=N\S(=O)(=O)c2cccs2)cc1C | 25 | 1.6* | -48 | 1.8* | 5 | /
Cc1cc(/N=C/C=C2\N(C)c3ccccc3C2(C)C)n(CCC#N)n1 | 101* | 61 | / | 66 | 0 | 0.097
Cc1cc(C)cc(NC(=O)CCN2CC(C)OC(C)C2)c1 (stereo unspecified) | 80* | 80 | / | 81 | -7 | 0.58
O=C(CSc1ccc(F)cc1)Nc1ccc(C2SCCS2)cc1 | / | / | / | / | 2 | /
Cc1ccc2[nH]c3c(c2c1)CN(C(=O)CN1CCN(c2ccccc2F)CC1)CC3 | 23 | 90 | 41 | 82 | -1 | /
COCCOC(=O)C1=C(C)NC(C)=C(C(=O)OC(C)C)C1c1cccc([N+](=O)[O-])c1 (stereo unspecified) | 66* | 73 | 10 | 82 | 4 | /
Cc1c(Cl)c([N+](=O)[O-])nn1CC(=O)N1CCN(Cc2ccccc2)CC1 | 0 | / | / | / | -4 | -1.7
SMILES | Lmaj promast | bCat KO growth | Insulin prom inh | HCT116 PTEN-null | p97 ATPase inh | ROMK mod
Cc1c(NC(=O)CN2CCN(c3ccc(O)cc3)CC2)c(=O)n(-c2ccccc2)n1C | -2 | / | / | / | -2 | 0.32
O=C(COC(=O)c1ccc([N+](=O)[O-])s1)NC(c1ccccc1)c1ccccc1 | 67* | 95 | 33 | 94 | 6 | 0.57
CSc1ncc(S(=O)(=O)c2ccccc2)c(=O)[nH]1 | -4 | / | / | / | 5 | -0.23
Cc1ccc(Cn2c(C)cc3c(c2=O)C(c2cccs2)C(C#N)=C(N)O3)cc1 (stereo unspecified) | -1 | 100 | -14 | 96 | -2 | /
CSCCC(Nc1ccc(S(=O)(=O)N2CCOCC2)cc1[N+](=O)[O-])C(=O)OCC(=O)NCC(C)C (stereo unspecified) | 65* | 91 | 0 | 109 | 4 | 0.19
CC1(C)Cc2c(c(-c3ccccc3)[nH]c(=O)c2C#N)CS1 | -6 | 95 | -8 | 97 | -2 | 0.62
CC1CCCCN1C(=O)N[C@@H](Cc1ccccc1)C(=O)O (stereo partly specified) | 51* | 87 | 0 | 98 | 4 | -0.018
Cn1ncc(Cl)c(Oc2ccc(Cl)cc2)c1=O | -5 | 62 | -20 | 77 | 4 | 0.88
CC(C)c1nc(SCC(=O)Nc2ccc3c(c2)OCCO3)n[nH]1 | -7 | / | -45 | / | 4 | -0.83
O=C(CSc1cccc[n+]1[O-])c1ccccc1Br | 99* | / | / | / | -7 | 0.98
Cc1cc(N/N=C2/CCCc3ccccc32)nc2ccccc12 | 90* | / | / | / | 1 | 1.3
COc1ccc(Br)cc1CN1CCCC(C(=O)N2CCCCCC2)C1 (stereo unspecified) | 85* | 80 | -69 | 82 | 0 | 1.6
CCOc1cc(CNCCc2ccccc2)ccc1OCC(=O)NC(C)(C)C | 100* | 67 | / | 94 | 5 | /
CCOc1ccc(S(=O)(=O)Nc2cccc(C)c2)c2cccnc12 | -5 | / | / | / | -2 | /
Cn1c(NCCCN2CCOCC2)nc2c1c(=O)n(Cc1ccc(Cl)c(Cl)c1)c(=O)n2C | 99* | 30 | / | 41 | -9 | /
Cc1csc2c(NCCCN3CCOCC3)ncnc12 | / | / | / | / | 4 | /
CSc1ccc(/C=C/C(=O)c2ccc(NC(=O)C(C)C)cc2)cc1 | 100* | 7 | / | 8 | 4 | 0.51
Cc1cc(C)nc(NN=C(c2ccccc2)c2ccccc2)n1 | -6 | 17 | / | 34 | -2 | -0.024
COc1ccccc1Nc1nnc(SCc2cc(=O)n3cc(C)ccc3n2)s1 | 3 | 83 | -37 | 80 | -1 | 1.2
CN1C(=O)/C(=C\C(=O)c2cccs2)c2ccccc21 | 100* | / | / | / | -4 | -1.4
O=C(NC1CC1)C1CCN(C2CCN(C(=O)CC3=CCCCC3)CC2)CC1 | 75* | / | 36 | / | 2 | -0.028
CCOC(=O)c1cccc(N2C(=O)c3ccccc3S2(=O)=O)c1 | -1 | 113 | -19 | 107 | -5 | -0.58
Cc1cccc(C)c1NC(=S)N1CCC(c2ccccc2)C1 (stereo unspecified) | 25 | / | / | / | 3 | -1.3
Cc1ccccc1OCC(=O)N/N=C/c1ccc([N+](=O)[O-])o1 | 98* | 38 | / | 43 | -2 | -0.72
O=C(CSCc1c(Cl)cccc1Cl)Nc1ccccc1C(=O)N1CCOCC1 | 52* | 84 | 20 | 93 | 1 | -0.98
